# According to the supplement of paper PMC7724964:
# T1: DVL3 407-503 DEP (domain begin residue: 407, domain end residue: 503), Q92997
# T1 chain: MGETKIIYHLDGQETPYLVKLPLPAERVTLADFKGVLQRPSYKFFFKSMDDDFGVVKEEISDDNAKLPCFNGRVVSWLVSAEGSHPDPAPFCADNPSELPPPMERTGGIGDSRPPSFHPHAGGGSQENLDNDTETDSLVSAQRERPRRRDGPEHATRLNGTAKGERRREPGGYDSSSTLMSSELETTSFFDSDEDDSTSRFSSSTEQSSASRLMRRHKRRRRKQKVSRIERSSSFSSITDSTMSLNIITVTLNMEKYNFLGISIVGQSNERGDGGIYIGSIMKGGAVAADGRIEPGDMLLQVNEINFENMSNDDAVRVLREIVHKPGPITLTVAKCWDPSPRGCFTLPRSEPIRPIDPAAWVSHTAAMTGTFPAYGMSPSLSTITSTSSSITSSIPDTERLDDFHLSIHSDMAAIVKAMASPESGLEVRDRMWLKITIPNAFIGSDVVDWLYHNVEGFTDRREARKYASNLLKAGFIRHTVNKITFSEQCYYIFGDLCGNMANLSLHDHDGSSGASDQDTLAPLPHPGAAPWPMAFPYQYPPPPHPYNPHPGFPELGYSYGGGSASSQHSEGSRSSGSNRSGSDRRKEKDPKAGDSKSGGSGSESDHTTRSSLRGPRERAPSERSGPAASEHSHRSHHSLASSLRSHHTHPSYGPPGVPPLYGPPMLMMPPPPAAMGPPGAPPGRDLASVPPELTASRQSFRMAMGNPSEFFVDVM
# T2: DVL2 416-511 DEP (domain begin residue: 416, domain end residue: 511), O14641
# T2 chain: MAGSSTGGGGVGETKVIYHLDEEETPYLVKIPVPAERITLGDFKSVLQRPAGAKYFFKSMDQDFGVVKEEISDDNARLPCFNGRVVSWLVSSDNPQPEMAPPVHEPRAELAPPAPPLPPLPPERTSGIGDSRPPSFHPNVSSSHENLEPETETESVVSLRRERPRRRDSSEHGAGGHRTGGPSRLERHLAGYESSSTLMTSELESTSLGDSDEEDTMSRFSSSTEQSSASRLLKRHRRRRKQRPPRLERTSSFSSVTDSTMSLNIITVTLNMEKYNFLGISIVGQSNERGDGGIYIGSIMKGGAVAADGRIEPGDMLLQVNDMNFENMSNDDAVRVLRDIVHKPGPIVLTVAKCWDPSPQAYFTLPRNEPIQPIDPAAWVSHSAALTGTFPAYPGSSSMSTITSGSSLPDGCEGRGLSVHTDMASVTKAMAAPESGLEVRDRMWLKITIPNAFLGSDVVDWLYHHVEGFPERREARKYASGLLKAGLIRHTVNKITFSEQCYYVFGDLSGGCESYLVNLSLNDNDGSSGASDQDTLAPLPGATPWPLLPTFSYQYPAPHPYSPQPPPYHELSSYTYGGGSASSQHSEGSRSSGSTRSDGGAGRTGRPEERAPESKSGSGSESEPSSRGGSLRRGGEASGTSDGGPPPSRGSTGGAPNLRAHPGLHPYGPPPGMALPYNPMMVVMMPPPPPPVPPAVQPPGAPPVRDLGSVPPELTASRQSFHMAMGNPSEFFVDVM
# T3: DOK2 146-252 IRS (domain begin residue: 146, domain end residue: 252), O60496
# T3 chain: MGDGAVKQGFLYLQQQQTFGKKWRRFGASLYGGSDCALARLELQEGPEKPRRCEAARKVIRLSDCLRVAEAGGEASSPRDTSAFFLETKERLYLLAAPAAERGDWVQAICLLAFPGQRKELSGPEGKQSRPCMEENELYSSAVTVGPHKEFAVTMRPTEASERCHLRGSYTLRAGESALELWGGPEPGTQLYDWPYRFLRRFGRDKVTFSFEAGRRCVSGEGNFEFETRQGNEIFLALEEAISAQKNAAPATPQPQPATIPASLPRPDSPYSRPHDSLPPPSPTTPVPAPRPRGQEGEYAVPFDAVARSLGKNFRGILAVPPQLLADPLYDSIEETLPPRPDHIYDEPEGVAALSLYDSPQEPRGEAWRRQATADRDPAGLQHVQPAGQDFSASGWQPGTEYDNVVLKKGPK
# T4: DOK3 213-322 IRS (domain begin residue: 213, domain end residue: 322), Q7L591
# T4 chain: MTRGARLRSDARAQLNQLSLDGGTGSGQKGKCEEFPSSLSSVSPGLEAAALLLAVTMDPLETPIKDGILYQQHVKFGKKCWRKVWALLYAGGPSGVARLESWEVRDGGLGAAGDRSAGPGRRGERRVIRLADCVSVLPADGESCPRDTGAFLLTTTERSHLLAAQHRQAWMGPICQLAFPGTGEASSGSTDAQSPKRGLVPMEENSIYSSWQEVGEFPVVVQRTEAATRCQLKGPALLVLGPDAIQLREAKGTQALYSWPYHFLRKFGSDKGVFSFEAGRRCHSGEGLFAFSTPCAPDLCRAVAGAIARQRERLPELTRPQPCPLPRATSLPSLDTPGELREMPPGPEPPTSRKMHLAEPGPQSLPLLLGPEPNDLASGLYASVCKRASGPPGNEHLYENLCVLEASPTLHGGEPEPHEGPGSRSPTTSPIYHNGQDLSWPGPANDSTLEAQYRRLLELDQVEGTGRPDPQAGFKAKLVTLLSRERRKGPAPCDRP
# What was measured:
# Test in all cases: phage ELISA signal ratio (GST-PRM binding over GST background); higher = stronger binding of peptide-phage to the PRM
# [1] = molecular target: DYNLL1 1-89 Dynein_light (domain begin residue: 1, domain end residue: 89), P63167
# Method in brief: (§1)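 Human peptide recognition domains were expressed in 96-well plates as fusions to the C-terminus of glutathione S-transferase (GST) and selected against an M13 phage library displaying randomized hexadecapeptides, cysteine-free and glycine-flanked, on the gene-8 major coat protein. Five selection rounds were run, and approximately 48 individual clones from rounds 4 and 5 were tested by phage ELISA. Each value is the ELISA signal on the GST-domain fusion divided by the signal on GST alone. Positive clones were sequenced.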
# [2] = molecular target: T1, DVL3 407-503 DEP (domain begin residue: …
# Method in brief: as §1
# [3] = molecular target: T2, DVL2 416-511 DEP (domain begin residue: …
# Method in brief: as §1
# [4] = molecular target: DOK4 130-237 IRS (domain begin residue: 130, domain end residue: 237), Q8TEW6
# Method in brief: as §1
# [5] = molecular target: T3, DOK2 146-252 IRS (domain begin residue: …
# Method in brief: as §1
# [6] = molecular target: T4, DOK3 213-322 IRS (domain begin residue: …
# Method in brief: as §1
# Sequence of DOK4 130-237 IRS (domain begin residue: 130, domain end residue: 237), Q8TEW6 (Q8TEW6 whole entry): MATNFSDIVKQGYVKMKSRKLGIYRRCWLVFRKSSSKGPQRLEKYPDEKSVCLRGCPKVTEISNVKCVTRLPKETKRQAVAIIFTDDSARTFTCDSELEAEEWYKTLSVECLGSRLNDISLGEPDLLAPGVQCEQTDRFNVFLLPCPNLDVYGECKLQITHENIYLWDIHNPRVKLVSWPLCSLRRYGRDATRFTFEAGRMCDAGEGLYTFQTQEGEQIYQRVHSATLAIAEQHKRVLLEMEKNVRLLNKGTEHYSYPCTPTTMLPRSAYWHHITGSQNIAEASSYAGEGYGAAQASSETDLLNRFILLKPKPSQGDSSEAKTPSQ
# Sequence of DYNLL1 1-89 Dynein_light (domain begin residue: 1, domain end residue: 89), P63167 (P63167 whole entry, the tested form may be a part): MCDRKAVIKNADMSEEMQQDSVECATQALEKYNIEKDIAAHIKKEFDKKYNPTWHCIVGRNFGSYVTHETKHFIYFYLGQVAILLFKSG
binder,measurement,setting,value
TQTEFYASDWWMMENV,phage ELISA signal ratio,[1],15.6
MDGWFWDHAPHFTMDF,phage ELISA signal ratio,[2],4.23
YQPDMRMQDGKWYWII,phage ELISA signal ratio,[3],20.4
SQTEWDWLEREWKPSI,phage ELISA signal ratio,[1],19.4
IEWTHTNWEWNKMETQ,phage ELISA signal ratio,[4],11.9
VFWENQHWMQDLNPEW,phage ELISA signal ratio,[3],26.1
IYWDWEDGYIYEHQPE,phage ELISA signal ratio,[3],18.2
EQLWWSNPLWTEGIEE,phage ELISA signal ratio,[5],16.1
DLDFMWWDNPVHETDL,phage ELISA signal ratio,[5],16.8
YETPEPQWLWVMNPIH,phage ELISA signal ratio,[4],14.6
TQTPVWGMDGWMWVTV,phage ELISA signal ratio,[1],19.5
FEWTSSPVWSDHQEHN,phage ELISA signal ratio,[4],11.5
PLENPTYKDGLWWWSV,phage ELISA signal ratio,[3],24.4
WTQTEDPWEYTWLDLV,phage ELISA signal ratio,[1],17.8
DEWKWFDMVGTQTQTP,phage ELISA signal ratio,[5],16.8
KWMIDLTDWEAYWVPS,phage ELISA signal ratio,[3],26.7
PKYQFSLSAESLQWLM,phage ELISA signal ratio,[2],18.1
GHNEIMTIQQHATWLY,phage ELISA signal ratio,[6],5.54
EHLRPEMDWTYVWWEH,phage ELISA signal ratio,[4],4.35
MWFWNLDEAMPIWTAM,phage ELISA signal ratio,[3],13.3
GWDDQIWTWSPMYMPV,phage ELISA signal ratio,[4],19
WPEGIKYTWVKEHETE,phage ELISA signal ratio,[4],8.42
PDLAAWRIWIMEEEQV,phage ELISA signal ratio,[2],22.4
EWMWMDNPGFHMTEAT,phage ELISA signal ratio,[5],13.6
MWEWTDNPSYTIPGQQ,phage ELISA signal ratio,[4],7.86
QWMDLNDLQWTYNPWY,phage ELISA signal ratio,[4],11.2
VQTDWYGVDGFWVPVL,phage ELISA signal ratio,[1],18.1
PEQMEYWTWSPLHVSQ,phage ELISA signal ratio,[4],13.1
